From PubChem BioAssay AID1159580 (chemical genetic matrix, 2015)
“And” between values parts separate entries of the source, which are not always exact repeats. Equal entries are not always repeated. Screen size: about 5,500 compounds; about 2,000 (36%) were called active. Another 18% or so got no clear call; they are omitted. Cut-off read from the data, not from the text of the source: active = normalized growth mostly below about 0.91 (no sharp cut-off); inconclusive = no clear call, values can overlap the other calls; inactive = mostly above about 0.92. This is one part of the list.

Experiment: chemical genetic growth profiling, strain panel (AID 1159580);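 note: tested at 20 µM; growth read once vehicle control cultures reached saturation at 30 °C; 1 = growth at the plate median or of vehicle wells; lower values mean less growth of the strain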
Conditions: S. cerevisiae deletion strains, growth OD

Measured: normalized growth

CC(=O)/C=C\[C@@H]1[C@@]2(C)CCCC(C)(C)C2CC[C@@]1(C)O (some centres not stated)
inactive: locus YAL013W, strain DEP1, stronger effect = lower value 0.964 | locus YAL021C, strain ccr4, stronger effect = lower value 0.989 | locus YAL026C, strain drs2, stronger effect = lower value 0.971 | locus YAL030W, strain snc1, stronger effect = lower value 0.974 | locus YBL061C, strain skt5, stronger effect = lower value 0.983 | locus YBR009C, strain hhf1, stronger effect = lower value 0.971 | locus YBR021W, strain FUR4, stronger effect = lower value 0.99 | locus YBR023C, strain chs3, stronger effect = lower value 0.977 | locus YBR171W, strain sec66, stronger effect = lower value 0.96 | locus YBR229C, strain ROT2, stronger effect = lower value 0.946 | locus YBR231C, strain swc5, stronger effect = lower value 0.988 | locus YBR279W, strain paf1, stronger effect = lower value 0.966 | locus YCL011C, strain gbp2, stronger effect = lower value 0.966 | locus YCL016C, strain dcc1, stronger effect = lower value 0.988 | locus YCL029C, strain bik1, stronger effect = lower value 0.985 | locus YCL061C, strain MRC1, stronger effect = lower value 0.988 | locus YCL069W, strain vba3, stronger effect = lower value 0.949 | locus YCR088W, strain abp1, stronger effect = lower value 0.986 | locus YDL005C, strain med2, stronger effect = lower value 0.971 | locus YDL035C, strain GPR1, stronger effect = lower value 0.963 | locus YDL040C, strain nat1, stronger effect = lower value 0.983 | locus YDL074C, strain BRE1, stronger effect = lower value 0.901 | locus YDL101C, strain DUN1, stronger effect = lower value 0.952 | locus YDL134C, strain PPH21, stronger effect = lower value 0.964 | locus YDL185W, strain tfp1, stronger effect = lower value 0.966 | locus YDL192W, strain arf1, stronger effect = lower value 0.98 | locus YDR001C, strain nth1, stronger effect = lower value 0.967 | locus YDR069C, strain doa4, stronger effect = lower value 0.973 | locus YDR101C, strain arx1, stronger effect = lower value 0.995 | locus YDR137W, strain rgp1, stronger effect = lower value 0.902 | locus YDR150W, strain NUM1, stronger effect = lower value 0.967 | locus YDR159W, strain sac3, stronger effect = lower value 0.922 | locus YDR162C, strain NBP2, stronger effect = lower value 0.843 | locus YDR195W, strain ref2 0.955 | locus YDR297W, strain sur2, stronger effect = lower value 0.982 | locus YDR318W, strain mcm21, stronger effect = lower value 1 | locus YDR334W, strain swr1, stronger effect = lower value 0.946 | locus YDR335W, strain msn5, stronger effect = lower value 0.981 | locus YDR388W, stronger effect = lower value 0.987 | locus YDR392W, strain spt3, stronger effect = lower value 0.842 | locus YDR502C, strain sam2, stronger effect = lower value 0.951 | locus YEL003W, strain gim4, stronger effect = lower value 0.976 | locus YEL037C, strain rad23, stronger effect = lower value 0.969 | locus YEL061C, strain CIN8 (second series), stronger effect = lower value 0.961 | locus YEL061C, strain CIN8, stronger effect = lower value 0.968 | locus YER015W, strain faa2, stronger effect = lower value 0.966 | locus YER016W, strain bim1, stronger effect = lower value 0.982 | locus YER110C, stronger effect = lower value 0.985 | locus YER111C, strain swi4, stronger effect = lower value 0.978 | locus YER155C, strain BEM2 (second series), stronger effect = lower value 0.982 | locus YER155C, strain BEM2, stronger effect = lower value 0.972 | locus YER167W, strain BCK2, stronger effect = lower value 0.989 | locus YFR010W, strain ubp6, stronger effect = lower value 0.967 | locus YGL078C, strain dbp3, stronger effect = lower value 0.968 | locus YGL086W, strain mad1, stronger effect = lower value 0.996 | locus YGL167C, strain pmr1, stronger effect = lower value 0.971 | locus YGL173C, strain kem1, stronger effect = lower value 0.975 | locus YGL227W, strain vid30, stronger effect = lower value 0.982 | locus YGL240W, strain doc1, stronger effect = lower value 0.976 | locus YGL248W, strain PDE1, stronger effect = lower value 0.969 | locus YGL253W, strain hxk2, stronger effect = lower value 0.975 | locus YGR078C, strain PAC10, stronger effect = lower value 0.963 | locus YGR135W, strain pre9, stronger effect = lower value 0.922 | locus YGR229C, strain SMI1, stronger effect = lower value 0.933 | locus YGR252W, strain gcn5, stronger effect = lower value 1.05 | locus YHR013C, strain ard1, stronger effect = lower value 0.964 | locus YHR027C, strain rpn1, stronger effect = lower value 0.967 | locus YHR030C, strain SLT2, stronger effect = lower value 0.993 and 0.958 | locus YHR079C, strain IRE1 (second series), stronger effect = lower value 0.987 | locus YHR079C, strain IRE1, stronger effect = lower value 0.989 | locus YHR094C, strain hxt1, stronger effect = lower value 0.99 | locus YHR129C, strain ARP1, stronger effect = lower value 0.975 | locus YHR142W, strain chs7, stronger effect = lower value 0.979 | locus YHR200W, strain rpn10, stronger effect = lower value 0.988 | locus YIL066C, strain RNR3, stronger effect = lower value 0.953 | locus YIL073C, strain SPO22, stronger effect = lower value 1.02 | locus YIL125W, strain kgd1, stronger effect = lower value 0.991 | locus YIR030C, strain dcg1, stronger effect = lower value 0.978 | locus YJL092W, strain hpr5, stronger effect = lower value 0.98 | locus YJL095W, strain BCK1 (second series), stronger effect = lower value 0.963 | locus YJL095W, strain BCK1, stronger effect = lower value 0.916 and 0.981 | locus YJL115W, strain asf1, stronger effect = lower value 0.96 | locus YJL129C, strain trk1, stronger effect = lower value 0.957 | locus YJL134W, strain LCB3, stronger effect = lower value 0.969 | locus YJL154C, strain vps35, stronger effect = lower value 0.973 | locus YJL164C, strain tpk1, stronger effect = lower value 0.997 | locus YJL166W, strain qcr8, stronger effect = lower value 0.982 | locus YJL168C, strain set2, stronger effect = lower value 0.976 | locus YJL187C, strain SWE1 (second series), stronger effect = lower value 0.945 | locus YJL187C, strain SWE1, stronger effect = lower value 0.969 | locus YJR043C, strain POL32, stronger effect = lower value 1.03 | locus YJR066W, strain TOR1, stronger effect = lower value 0.951
